Screens (PubChem)
Only some compounds are listed: those with a hit (about 2.9% of all), similar ones and a draw of the others.
Cardio protect – cardioprotection against H2O2-induced cell death, primary screen, uHTS, H9c2 cells, ATPLite luminescence. protection from H2O2 cell death, % at 20 µM. 0.63% of 360,000 active. AID 588492, 2011. H9c2 cardiomyocytes, H2O2 injury protection, 2 h;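 active = compounds giving at least 50% protection of heart cells from peroxide-induced death in the single-dose screen, raw or plate-pattern-corrected value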;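 note: 0% = DMSO wells with peroxide and 100% = DMSO wells without peroxide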
ABHD5-PLIN5 inh – ABHD5-PLIN5 interaction inhibitors, primary screen, cell lysate, split luciferase complementation, luminescence; 0.78% of 360,000 active; inhibition, % at 4 µM; Split G. princeps luciferase complementation, 4 h;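 active = inhibition above the mean inhibition across every tested compound plus 3 SD, cut at about 22% in these data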;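 note: 0% = DMSO only wells and the 100% control is not disclosed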
DAGLB inhibitor – DAGLB lipase inhibitors, primary screen, biochemical, fluorescence, HTS; Diacylglycerol lipase-beta (Homo sapiens), Q8NCG7; HEK293T DAGLB membrane lysate, EnzChek fluorogenic substrate; inhibition, % at 5.17 µM; 0.059% of 340,000 active; in the data active = inhibition above about 34%;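 note: 0% = enzyme with vehicle and 100% = wells lacking enzyme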
Myeloid diff MLP – induction of myeloid progenitor differentiation, primary screen, cell-based, flow cytometry, MLPCN library; ER-HoxA9 myeloid progenitors, lysozyme-GFP differentiation; calls only at 10 µM; 1% of 360,000 active;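 active = normalized GFP-positive differentiation at or above the plate's own cutoff, the solvent-only control mean plus 3 SD; inconclusive = no clear call, values can overlap the other calls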;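 note: cells exposed to compound for four days before flow analysis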
sPLA2-III inh – human group III sPLA2 inhibitors, primary screen, biochemical, QFRET, BODIPY PC-A2 liposome substrate; Group 3 secretory phospholipase A2 (Homo sapiens), Q9NZ20; QFRET BODIPY PC-A2 liposome hydrolysis, fluorescence; inhibition, % at 12.2 µM; 0.56% of 370,000 active; AID 743126, 2013;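 active = inhibition above mean plus 3 SD of compounds lying within the high and low control bounds, cut at about 19% in these data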;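 note: 0% = median of test compound wells and 100% = no enzyme DMSO wells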
Rtt109 HAT inh – inhibitors of C. albicans Rtt109/Vps75 HAT, primary screen, biochemical, ThioGlo CoA-SH fluorescence, plate reader; Histone acetyltransferase RTT109 (Candida albicans (strain SC5314 / ATCC MYA-2876)), …; purified Rtt109/Vps75, 4 h; inhibition, % at 34.9 µM; 0.16% of 330,000 active;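 active = inhibition of at least 50% in every replicate; inconclusive = best replicate reaches 50% inhibition but some replicates fall short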
Target sequence (Q5AAJ8 whole entry, looked up): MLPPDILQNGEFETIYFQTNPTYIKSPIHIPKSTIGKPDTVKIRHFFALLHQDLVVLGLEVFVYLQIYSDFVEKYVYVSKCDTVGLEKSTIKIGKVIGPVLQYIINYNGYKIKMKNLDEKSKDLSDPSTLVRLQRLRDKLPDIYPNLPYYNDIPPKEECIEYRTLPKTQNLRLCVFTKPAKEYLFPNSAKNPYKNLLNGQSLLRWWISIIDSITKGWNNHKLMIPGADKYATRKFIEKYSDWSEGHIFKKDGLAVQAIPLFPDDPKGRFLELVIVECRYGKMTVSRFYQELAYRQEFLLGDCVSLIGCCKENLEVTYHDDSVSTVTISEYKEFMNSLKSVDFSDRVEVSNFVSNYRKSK
* hit, by the source's call; i = inactive; ? = inconclusive; / = no result given; + = active, no number.

SMILES	Cardio protect	ABHD5-PLIN5 inh	DAGLB inhibitor	Myeloid diff MLP	sPLA2-III inh	Rtt109 HAT inh
O=C1C=CC(c2c[nH]c3ccccc23)CC1 (centres undefined)	/	23*	/	i	0	/
CCCc1c(NC(=O)Nc2ccc(F)cc2)cnn1-c1ccc(Cl)cc1	-9	-2	-2	+	-18	-2
COc1ccccc1NS(=O)(=O)c1cc([N+](=O)[O-])ccc1N/N=C/c1sc(N2CCOCC2)nc1-c1ccccc1	-2	-1	-2	+	-1	4
Cc1ccc(S(=O)(=O)NN=C(c2ccccc2)c2cccs2)cc1	2	-5	1	i	-25	/
CCCC/C=C/C(NC(=O)c1ccc(C(=O)OC)cc1)c1ccccc1 (centres undefined)	-1	-4	-12	i	2	-4
Cn1c2c(c(=O)n3ncnc13)CCCC2	0	-2	0	i	4	-10
Cc1ccc(C(C(=O)NC2CCCCC2)N(Cc2ccco2)C(=O)C2COc3ccccc3O2)o1 (centres undefined)	-2	-9	-2	i	1	11
CN(c1ccc(OCC(=O)OCC(=O)Nc2c(F)c(F)c(F)c(F)c2F)cc1)S(=O)(=O)c1ccc(F)cc1	5	-1	-6	i	-16	-2
CC(C)[N+]1=C2C=CC=CC=C2SC12C([N+](=O)[O-])=CC(=[N+]([O-])[O-])C=C2[N+](=O)[O-] (centres undefined)	5	1	6	+	16	/
COc1ccc(C(=O)CCC(C)(C)[N+](=O)[O-])cc1OC	11	3	-2	i	0	-6
Cc1cccnc1NCc1ccc(O)c2ncccc12	33	11	4	i	2	1
O=C(NNC1=C(C(=O)C(F)(F)F)CCC1)c1ccccc1O	20	-6	-5	i	7	6
CCN1CCc2c(sc(NC(=O)c3ccc(S(=O)(=O)N(C)c4ccccc4)cc3)c2C(=O)NC)C1	57*	12	-11	+	/	9
COc1ccc(-n2ccnc2SCC(=O)NO)cc1	-1	-6	-1	i	8	-3
Fc1ccc(/C=C/c2nnc(-c3cccs3)o2)cc1	-6	-2	-8	i	-4	-4
Cc1ccccc1N(C(=O)c1snc(C(N)=O)c1N)C(C(=O)NCc1ccccc1)c1ccc(O)cc1 (centres undefined)	51*	-8	1	i	-41	-5
COc1ccc(C(=O)NCC(=O)N/N=C/c2cccnc2)cc1OC	-2	6	2	i	7	18
O=C(Nc1ccccc1)c1cccc(N2C(=O)C3C4C=CC(C4)C3C2=O)c1 (centres undefined)	-3	-4	-1	/	1	1
CCC(=O)N1CCN(c2ccc(NC(=O)c3cc4ccccc4o3)cc2Cl)CC1	53*	-20	-5	i	-7	1
O=C(NNC(=S)Nc1ccccc1)c1cc(-c2cccnc2)nc2ccccc12	8	4	4	i	13	20
COc1ccc(-c2nn(-c3ccccc3)cc2C(=O)Nc2nccs2)cc1	59*	4	-2	i	-6	-12
O=C(CSc1ncnc2c1oc1ccccc12)NCc1ccc(F)cc1	-1	4	-3	i	-2	-2
COc1cc(OC)cc(C(=O)Nc2ccc(-c3nc4ccccc4o3)cc2)c1	120*	2	-4	i	-6	-6
Cc1ccc(S(=O)(=O)N2CCCC(C(=O)NCc3ccco3)C2)cc1 (centres undefined)	/	/	/	/	-1	/
CCOC(=O)N1CCC(N2Cc3cccc(C(=O)Nc4ccc(OC)c(OC)c4)c3C2=O)CC1	50*	-1	-1	i	-4	12
SMILES	Cardio protect	ABHD5-PLIN5 inh	DAGLB inhibitor	Myeloid diff MLP	sPLA2-III inh	Rtt109 HAT inh
Cc1cc(N/N=C/c2ccc(O)c(C)c2O)nc(-c2ccccc2O)n1	36	2	4	i	-34	-11
O=C(CNC(=O)c1ccccc1)N/N=C/c1cc(Br)ccc1O	59*	-3	7	i	-28	0
Cc1ccc(C(=O)O)c(C(=O)Nc2nc(C)cs2)c1	7	0	1	i	0	5
Cc1c(Cl)cccc1NC(=O)NN1CCN(C)CC1	-2	8	0	+	7	17
CCOC(=O)c1c(N)n(-c2ccc(N)cc2)c2nc3ccccc3nc12	14	7	0	i	5	/
O=C(O)c1ccccc1C1=Nc2ccc(O)cc2Oc2cc(O)ccc21	2	2	-15	i	-94	0
Cc1ccnc(NC(=O)Nc2ccc(Br)cc2Cl)c1	-10	-2	-2	+	-2	-5
CCOC(=O)C1CCCN(C(=O)CCC(=O)Nc2ccc3nc(N4CCOCC4)cc(C)c3c2)C1 (centres undefined)	59*	-2	-1	i	-8	-14
CNC(=O)c1cc(NC(=O)N(CCC#N)CCN(C(=O)NC(Cc2ccccc2)C(=O)NC(CC(C)C)C(=O)NC)c2ccccc2)ccc1OC (centres undefined)	1	-10	2	i	3	-2
CCC(=O)N1CCN(c2ccccc2NC(=O)COc2cc(C)ccc2C(C)C)CC1	55*	1	-9	i	-2	-2
Cc1ccc(NC(=S)N(CCCN2CCCC2)Cc2cccn2Cc2ccc(Cl)cc2)cc1C	-18	14	-2	i	4	62*
COc1ccccc1NC(=O)c1ccc(NC(=O)CN2CCCCC2)cc1	4	-4	2	i	1	0
Cc1ccc(-c2n[nH]c(=O)c3ccccc23)cc1S(N)(=O)=O	57*	0	-3	i	-4	-3
Cc1ccc(-c2nn3c(C)nnc3s2)cc1NC(=O)c1ccc(-c2cccc(Cl)c2)o1	65*	19	6	i	0	6
O=C(COC(=O)/C=C/c1cccc(C(F)(F)F)c1)NCc1ccc(F)cc1	7	-10	1	i	11	-6
CC(=NNC(=S)Nc1ccccc1)c1ccccn1	30	-3	11	?	21*	/
COc1ccccc1-n1c(SCC(=O)Nc2cccc(C)c2)nc2c(c1=O)SCC2	12	2	-2	+	1	25
CC(=O)N1CCN(S(=O)(=O)c2cccc(C(=O)Nc3ccc4c(c3)CCC4)c2)CC1	-11	1	-1	i	-7	/
COC(=O)c1c(C)[nH]c(O)c1C=Nc1ccc(Oc2ccccc2)cc1	84*	-4	-2	i	5	/
CCCCCn1nc(C(=O)OCC(=O)c2c(N)n(C)c(=O)n(C)c2=O)c2ccccc2c1=O	66*	4	-3	i	8	18
O=C(Nc1nnc(S(=O)(=O)Nc2ccccc2)s1)C1CCCCC1	-2	-4	1	i	-14	-7
COc1ccc(Br)cc1/C=N/NC(=O)c1ccc(COc2ccc3c(c2)CCC3)o1	12	-5	0	+	6	3
